Compound activity as filed in PubChem.
AT treatment – candidate therapy for ataxia-telangiectasia. AID 485349. F2112 A-T fibroblasts, KAP-1 phosphorylation AlphaLISA; neocarzinostatin DNA damage 30 min before lysis. Potency, µM (doses to about 57.5 µM), most hits filed as activators. 0.19% of 320,000 active; note: nearly all actives have a fitted effect of over 45% in size
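ATM-like activity read as KAP-1 phosphorylation via AlphaLISA donor/acceptor antibody pairs after lysis and 6 hr at 25C. Cells were ATM-null patient fibroblasts (F2112, hTERT), dosed 60 min, then exposed to the DSB inducer NCS for 30 min.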
Vif-APOBEC3F blk – inhibitors of Vif-A3F interaction | HeLa A3F-eYFP + Vif (tagged APOBEC3F with the HIV-1 protein that degrades it), YFP fluorescence increase | Potency, µM (series often up to 46.1 µM) | 0.2% of 390,000 active; note: nearly all actives have a fitted effect of over 65% in size
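HeLa cells stably expressing A3F-eYFP plus Vif, plated and incubated overnight at 37 deg C, then exposed to compounds overnight at 37 deg C. Blocked degradation read as raised yellow fluorescence (Ex 488/Em 500-530).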
TRPML1 ag – agonists of human TRPML1 channel | Q9GZU1 | TRPML1-expressing cells, Ca2+ dye fluorescence, FDSS | activation, % (concentration not given with the values) | 0.12% of 410,000 active; in the data active = activation above about 50%; inconclusive = mostly about 30% to 49%
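Tet-induced TRPML1-DL cells, 1,500 per well, cultured overnight, were loaded with a no-wash Ca2+ dye for 45–90 min. Calcium fluorescence was recorded on the FDSS for 110 s after compound addition, before the EC80 agonist (4 uM 54-4) was added.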
TRPML1 blocker – blocks the human TRPML1 channel; Q9GZU1; TRPML1-inducible cells, Ca2+ dye fluorescence, FDSS; active compounds read low; inhibition of EC80 agonist-evoked calcium signal; activity change, negative = inhibition, % (concentration not given with the values); 0.02% of 390,000 active; AID 624415; in the data active = activity change below about -50%; inconclusive = between about -30% and that limit;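 note: stimulus is agonist 54-4 at its EC80 concentration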
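Tet-induced TRPML1-DL cells loaded with Ca8 no-wash calcium dye were read kinetically on FDSS. Compound addition was followed by EC80 agonist 54-4 (4 uM final); inhibition was read over 110 s.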
Vif-APOBEC3G blk – inhibitors of Vif-APOBEC3G interaction. AID 602310. 0.076% of 410,000 active. Potency, µM (highest dose often 46.1 µM), actives largely listed as inhibitors. HeLa A3G-eYFP + Vif (tagged APOBEC3G with the HIV-1 protein that degrades it), YFP fluorescence, overnight; note: nearly all actives have a fitted effect of over 60% in size
Target sequence (Q9HC16 whole entry, looked up): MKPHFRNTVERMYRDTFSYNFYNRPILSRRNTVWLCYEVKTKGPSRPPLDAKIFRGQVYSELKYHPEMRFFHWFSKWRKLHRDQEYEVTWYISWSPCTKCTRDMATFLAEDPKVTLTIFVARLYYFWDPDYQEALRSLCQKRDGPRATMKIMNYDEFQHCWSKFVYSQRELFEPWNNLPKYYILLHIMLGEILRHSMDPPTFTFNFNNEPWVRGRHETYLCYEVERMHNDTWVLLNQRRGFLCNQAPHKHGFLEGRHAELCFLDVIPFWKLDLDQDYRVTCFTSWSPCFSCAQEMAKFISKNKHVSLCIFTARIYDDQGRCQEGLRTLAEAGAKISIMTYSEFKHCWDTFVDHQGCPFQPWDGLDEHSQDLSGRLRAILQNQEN
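HeLa cells stably expressing Vif and C-terminally eYFP-tagged A3G, seeded overnight at 37 deg C, then exposed to compound by pintool overnight at 37 deg C. Rise in yellow fluorescence (Ex 488/Em 500-530, Acumen) marks blocked Vif-driven A3G degradation.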
Large screens that a line does not name were inactive. An excerpt weighted towards active compounds, which were near 0.54% of everything screened. Unless noted, calls come from the whole dose curve; as a rule, active = well fitted curve in the direction sought with a large enough effect; inconclusive = small, poorly fitted or top-dose-only effect, or another doubt; inactive = no such curve, though single readings can be large; an effect the other way counts as inactive or inconclusive.

CCN(CC)CCCNc1ccc2ncn3c4ccc(O)cc4c(=O)c1c23	Vif-APOBEC3F blk 22.4µM, TRPML1 ag inconclusive, Vif-APOBEC3G blk inconclusive (no result: AT treatment)
COc1ccc(-n2c(C)cc(/C=C3\SC(=S)NC3=O)c2C)cc1	Vif-APOBEC3F blk 10µM
O=C(Cn1c(-c2cccs2)cc2cc(Cl)ccc21)N1CCN(c2ccccc2)CC1	none (no result: AT treatment)
O=C(O)/C=C/c1cn(Cc2ccccc2Cl)nc1-c1ccccc1	AT treatment 10µM (no result: TRPML1 ag, TRPML1 blocker)
Cn1c(N/N=C/c2cc3ccccc3nc2Cl)nc2ccccc21	Vif-APOBEC3F blk 22µM, Vif-APOBEC3G blk 11µM
CCN(Cc1ccccc1)C(=O)Cn1c(=O)n(-c2ccc(Cl)cc2)c(=O)c2c(C)c(C)sc21	none (no result: AT treatment)
O=S1(=O)CCO[C@H]2CCCC[C@@H]2N1Cc1ccc(Cl)cc1	none (no result: AT treatment, Vif-APOBEC3F blk, TRPML1 blocker)
CCOc1cc2c(cc1OCC)C(c1ccc(OC)cc1)N(c1ccccc1)C(=O)C2 (configuration not stated)	none
COc1cc2nc(N3CCCN(C)CC3)nc(NC3CCN(C)C3)c2cc1OC (configuration not stated)	none (no result: AT treatment, Vif-APOBEC3F blk, TRPML1 blocker)
C[C@H](NC(=O)[C@H](Cc1ccccc1)n1c(=O)[nH]c2ccccc2c1=O)C(=O)N1CCC[C@H]1C(=O)O	none
CC1=CC(C)(C)N(C(=O)CN2C(=O)CCC2=O)c2ccccc21	none
Oc1ccccc1-c1nc(NCc2ccccc2)c2ccccc2n1	Vif-APOBEC3F blk 22µM
CN(C)c1cccc2c(S(=O)(=O)N3CCCC3)cccc12	AT treatment 20µM
O=[N+]([O-])c1ccc(N2CCN(Cc3ccccc3)CC2)c2c1no[n+]2[O-]	Vif-APOBEC3F blk inconclusive, Vif-APOBEC3G blk 7.94µM (no result: AT treatment)
COc1cccc(CN(CC2CCCO2)S(=O)(=O)c2ccc(S(=O)(=O)N(C)C)cc2)c1 (configuration not stated)	TRPML1 ag 87
CCCn1c(=N)c(C(=O)NC2CCCC2)cc2c(=O)n3cccc(C)c3nc21	none
CCNc1nc(Oc2ccc(Cl)cc2Cl)cc(C(F)(F)F)n1	AT treatment 32µM
Cc1ccc2c(c1)c1c3n2CCN(C(=O)c2ccc(C(F)(F)F)cc2)C3CCC1 (configuration not stated)	TRPML1 ag 56 (no result: AT treatment)
CCOc1ccc(NC(=O)Cn2c(=O)n(Cc3nc(-c4ccccc4)no3)c(=O)c3ccccc32)cc1	none (no result: AT treatment)
CCNc1nc(Oc2ccc(OC)cc2)cc(C(F)(F)F)n1	none
Cn1cncc1C#Cc1c(-c2ccc(S(C)(=O)=O)cc2)sc2ccccc12	none
O=C(Nc1ccccc1F)c1oc2ccccc2c1NC(=O)C12CC3CC(CC(C3)C1)C2	none (no result: AT treatment)
Cc1cccn2c(=O)c3cc(C#N)c(=NC(=O)c4cccs4)n(CCCOC(C)C)c3nc12	Vif-APOBEC3F blk 25.1µM
CCCCOc1ccc2c(c1)/C(=C(\C(Cl)=C(Cl)Cl)[N+](=O)[O-])N2	Vif-APOBEC3F blk 22µM, Vif-APOBEC3G blk inconclusive
CC(=O)Nc1ccc(NC(=O)C/C(C)=N/NC(N)=S)cc1	Vif-APOBEC3F blk 7.9µM
Cc1ccc2c(c1C)-c1c(ccc(C)c1C)C(=O)C2=O	none (no result: AT treatment)
CCNC(=O)C1CCCN(c2nnc(C)c3c(C)n(-c4ccc(C)cc4)nc23)C1 (configuration not stated)	none (no result: AT treatment)
c1cncc(-c2nc(NCc3cccs3)c3ccccc3n2)c1	Vif-APOBEC3F blk 18µM
CCOC(=O)/C(=C\C=C1/Sc2cc(OCC)c(OCC)cc2N1CC)C(C)=O	TRPML1 ag 88.9
CCOC(=O)CN1C=C(c2ccc3ccccc3n2)C(C[N+](=O)[O-])c2ccccc21 (configuration not stated)	Vif-APOBEC3F blk inconclusive, Vif-APOBEC3G blk 12.6µM (no result: AT treatment)
CN1CCCc2cc(/C=C/c3ccnc4ccccc34)ccc21	TRPML1 ag 52.5, Vif-APOBEC3G blk inconclusive (no result: AT treatment, Vif-APOBEC3F blk, TRPML1 blocker)
CCOc1ccccc1C1CC(c2cccs2)=NN1S(C)(=O)=O (configuration not stated)	Vif-APOBEC3F blk 31.6µM
CCOc1ccc(OCCOCCNCCOC)cc1	TRPML1 ag 59.8
Cn1c(N/N=C/c2c[nH]c3ccccc23)nc2ccccc21	none
CCNc1nc(Sc2ccc(C)cc2)cc(C(F)(F)F)n1	AT treatment 32µM
O=C(CCC1N=C2c3ccccc3N=C(SCc3ccc(F)cc3)N2C1=O)NC1CCCCC1 (configuration not stated)	Vif-APOBEC3F blk inconclusive (no result: AT treatment)
